Drawing on ChEMBL document CHEMBL5724796, “Tm Shift (DSF) assay results for EUbOPEN Chemogenomics Library” (2024), this text covers ΔTm for 11 molecules.

Residues, ends and D or L forms follow the SMILES beside them. *: point of attachment. Cbz = O=C(OCc1ccccc1)*; CH2F = FC*

What all share (settings): Compound concentration 20.0 uM
For assay [1], the target named is Tyrosine-protein kinase ABL1 (Homo sapiens) (UniProt P00519).
The target of assay [2] is Bromodomain-containing protein 4 (Homo sapiens) (UniProt O60885).
Assay [3] has as its target Cyclin-dependent kinase 2 (Homo sapiens) (UniProt P24941).
Assay [4] deals with Casein kinase I isoform delta (Homo sapiens) (UniProt P48730).
Assay [5] has as its target Glycogen synthase kinase-3 beta (Homo sapiens) (UniProt P49841).
For assay [6], the target named is Mitogen-activated protein kinase 1 (Homo sapiens) (UniProt P28482).
The target of assay [7] is T1, Aurora kinase A (Homo sapiens) (UniProt O14965).
T1 sequence (whole entry): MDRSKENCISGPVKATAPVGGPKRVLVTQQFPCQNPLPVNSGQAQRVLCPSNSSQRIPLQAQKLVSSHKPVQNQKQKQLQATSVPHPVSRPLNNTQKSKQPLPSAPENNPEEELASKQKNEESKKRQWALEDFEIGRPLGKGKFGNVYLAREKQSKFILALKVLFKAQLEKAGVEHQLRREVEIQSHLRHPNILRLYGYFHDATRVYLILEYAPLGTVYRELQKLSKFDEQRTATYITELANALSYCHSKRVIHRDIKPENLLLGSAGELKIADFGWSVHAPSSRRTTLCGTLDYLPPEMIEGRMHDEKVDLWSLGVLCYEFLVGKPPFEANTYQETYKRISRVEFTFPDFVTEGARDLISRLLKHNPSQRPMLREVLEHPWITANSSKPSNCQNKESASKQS

Assay [8] deals with T2, Transcription intermediary factor 1-alpha (Homo sapiens) (UniProt O15164).
T2 sequence (whole entry): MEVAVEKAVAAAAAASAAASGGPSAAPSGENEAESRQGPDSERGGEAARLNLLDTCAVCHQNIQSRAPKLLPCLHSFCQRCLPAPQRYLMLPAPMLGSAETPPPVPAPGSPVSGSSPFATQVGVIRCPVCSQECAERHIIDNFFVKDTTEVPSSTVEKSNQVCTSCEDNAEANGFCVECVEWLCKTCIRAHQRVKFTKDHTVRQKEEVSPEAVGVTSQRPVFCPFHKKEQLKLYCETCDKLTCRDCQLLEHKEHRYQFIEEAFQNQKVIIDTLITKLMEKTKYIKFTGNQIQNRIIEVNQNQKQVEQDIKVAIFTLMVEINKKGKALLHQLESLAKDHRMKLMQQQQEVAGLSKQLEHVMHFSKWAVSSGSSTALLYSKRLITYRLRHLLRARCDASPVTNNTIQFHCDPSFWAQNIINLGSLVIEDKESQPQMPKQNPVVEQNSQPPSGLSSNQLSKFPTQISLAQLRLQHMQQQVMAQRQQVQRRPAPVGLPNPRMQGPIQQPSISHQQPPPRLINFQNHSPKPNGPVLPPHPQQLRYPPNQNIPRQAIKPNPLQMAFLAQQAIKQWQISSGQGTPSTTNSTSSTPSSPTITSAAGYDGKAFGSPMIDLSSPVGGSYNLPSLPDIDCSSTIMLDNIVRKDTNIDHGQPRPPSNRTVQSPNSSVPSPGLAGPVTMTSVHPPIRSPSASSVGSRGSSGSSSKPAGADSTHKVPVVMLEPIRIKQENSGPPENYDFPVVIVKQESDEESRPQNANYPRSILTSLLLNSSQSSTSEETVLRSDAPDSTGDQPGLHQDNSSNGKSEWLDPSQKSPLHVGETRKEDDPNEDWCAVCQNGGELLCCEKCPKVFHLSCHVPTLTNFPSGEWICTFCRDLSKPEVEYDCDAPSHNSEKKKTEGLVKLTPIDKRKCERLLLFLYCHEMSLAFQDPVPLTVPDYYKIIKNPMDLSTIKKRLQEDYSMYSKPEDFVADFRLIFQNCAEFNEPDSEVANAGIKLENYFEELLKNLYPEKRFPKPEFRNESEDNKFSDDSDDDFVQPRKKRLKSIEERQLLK

Mitogen-activated protein kinase 1 (Homo sapiens), sequence (P28482 whole entry): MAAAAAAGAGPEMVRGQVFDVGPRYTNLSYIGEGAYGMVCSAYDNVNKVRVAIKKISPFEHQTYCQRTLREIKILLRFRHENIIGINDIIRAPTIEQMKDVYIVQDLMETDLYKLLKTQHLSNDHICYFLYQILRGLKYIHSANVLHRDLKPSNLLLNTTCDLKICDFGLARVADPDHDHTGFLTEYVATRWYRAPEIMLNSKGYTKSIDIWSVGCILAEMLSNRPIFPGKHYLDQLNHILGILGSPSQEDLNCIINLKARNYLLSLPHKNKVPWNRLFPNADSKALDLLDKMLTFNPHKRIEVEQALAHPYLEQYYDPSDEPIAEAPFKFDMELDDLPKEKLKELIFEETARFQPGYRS
Casein kinase I isoform delta (Homo sapiens), sequence (P48730 whole entry, looked up, canonical isoform): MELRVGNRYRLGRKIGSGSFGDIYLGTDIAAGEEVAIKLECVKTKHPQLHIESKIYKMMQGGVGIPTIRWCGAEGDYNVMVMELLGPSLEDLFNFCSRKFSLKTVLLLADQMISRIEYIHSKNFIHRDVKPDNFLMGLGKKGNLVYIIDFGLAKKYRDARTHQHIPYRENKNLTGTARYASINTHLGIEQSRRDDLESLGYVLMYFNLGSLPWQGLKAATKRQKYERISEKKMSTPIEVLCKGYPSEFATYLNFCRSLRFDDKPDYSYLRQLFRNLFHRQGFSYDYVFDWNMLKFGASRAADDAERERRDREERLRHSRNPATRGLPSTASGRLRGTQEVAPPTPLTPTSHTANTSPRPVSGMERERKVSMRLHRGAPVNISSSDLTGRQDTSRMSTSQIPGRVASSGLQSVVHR
Tyrosine-protein kinase ABL1 (Homo sapiens), sequence (P00519 whole entry): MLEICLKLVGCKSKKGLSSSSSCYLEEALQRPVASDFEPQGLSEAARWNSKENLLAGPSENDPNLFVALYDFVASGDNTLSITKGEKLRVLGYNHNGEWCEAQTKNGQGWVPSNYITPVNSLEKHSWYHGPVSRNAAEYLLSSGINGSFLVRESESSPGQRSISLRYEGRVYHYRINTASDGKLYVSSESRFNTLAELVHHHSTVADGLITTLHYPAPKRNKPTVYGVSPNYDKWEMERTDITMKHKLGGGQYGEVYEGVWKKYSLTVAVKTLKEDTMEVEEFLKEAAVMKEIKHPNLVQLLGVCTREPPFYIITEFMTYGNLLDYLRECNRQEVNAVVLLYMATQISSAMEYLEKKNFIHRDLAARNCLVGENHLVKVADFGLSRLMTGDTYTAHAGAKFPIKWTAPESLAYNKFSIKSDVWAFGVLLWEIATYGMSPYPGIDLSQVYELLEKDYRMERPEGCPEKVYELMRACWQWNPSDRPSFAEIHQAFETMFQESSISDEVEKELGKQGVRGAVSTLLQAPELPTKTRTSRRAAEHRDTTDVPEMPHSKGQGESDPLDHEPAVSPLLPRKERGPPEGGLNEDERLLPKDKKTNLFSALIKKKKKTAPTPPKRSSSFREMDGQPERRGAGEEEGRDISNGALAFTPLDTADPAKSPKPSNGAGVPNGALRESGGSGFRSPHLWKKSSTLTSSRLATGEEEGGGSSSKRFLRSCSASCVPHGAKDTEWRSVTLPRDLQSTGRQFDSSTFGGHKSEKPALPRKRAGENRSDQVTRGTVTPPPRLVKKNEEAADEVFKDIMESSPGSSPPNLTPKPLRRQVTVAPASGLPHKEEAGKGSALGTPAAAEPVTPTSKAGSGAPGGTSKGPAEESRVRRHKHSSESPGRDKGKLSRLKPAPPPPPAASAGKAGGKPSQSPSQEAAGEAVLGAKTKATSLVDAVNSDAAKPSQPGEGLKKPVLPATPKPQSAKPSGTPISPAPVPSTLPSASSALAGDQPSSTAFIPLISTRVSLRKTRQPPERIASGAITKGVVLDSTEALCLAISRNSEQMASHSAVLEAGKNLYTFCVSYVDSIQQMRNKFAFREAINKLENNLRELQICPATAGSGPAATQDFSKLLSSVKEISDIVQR
Glycogen synthase kinase-3 beta (Homo sapiens), sequence (P49841 whole entry, looked up): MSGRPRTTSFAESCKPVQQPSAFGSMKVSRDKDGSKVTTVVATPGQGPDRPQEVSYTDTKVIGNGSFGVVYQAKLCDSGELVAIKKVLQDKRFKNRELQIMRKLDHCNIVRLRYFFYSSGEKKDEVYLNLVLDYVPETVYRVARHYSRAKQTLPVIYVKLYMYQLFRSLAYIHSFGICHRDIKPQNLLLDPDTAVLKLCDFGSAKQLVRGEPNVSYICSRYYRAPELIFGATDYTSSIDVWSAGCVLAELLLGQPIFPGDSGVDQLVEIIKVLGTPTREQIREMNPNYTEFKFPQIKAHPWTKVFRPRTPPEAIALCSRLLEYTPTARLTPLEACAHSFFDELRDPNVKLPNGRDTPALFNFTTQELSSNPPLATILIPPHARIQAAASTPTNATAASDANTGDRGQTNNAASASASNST

Regarding `COC(=O)CC(NC(=O)C(C)NC(=O)C(NC(=O)C(CC(=O)OC)NC(=O)C(NC(=O)OCc1ccccc1)C(C)C)C(C)C)C(=O)CF` (stereo not drawn) (Cbz-VD(OMe)VAD(OMe)-CH2F; configuration not given here), the ΔTm in assay [1] was 0.15 °C; in assay [2], -1.13 °C; in assay [3] it was 0.27 °C; in assay [4], -0.22 °C; in assay [5] it was 0.19 °C; in assay [6], 0.29 °C. Also, the ΔTm in assay [7] was -1.87 °C; in assay [8], -0.97 °C.
Consider `OC[C@H]1O[C@@H](c2ccc(F)c(Cc3cc4ccccc4s3)c2)[C@H](O)[C@@H](O)[C@@H]1O`, for which the ΔTm was 0.51 °C in assay [1]; -3.4 °C in assay [2]; 0.04 °C in assay [3]; -0.29 °C in assay [4]; -0.62 °C in assay [5]; 0.05 °C in assay [6]. For the same molecule, the ΔTm in assay [7] is -1.82 °C; in assay [8], -0.42 °C.
`CS(=O)(=O)N1CCN(C(=O)c2cnc3ccc(F)cc3c2N2CCC(C#N)(c3ccccc3)CC2)CC1`: the ΔTm is 0.43 °C in assay [1]; -2.17 °C in assay [2]; -0.17 °C in assay [3]; 0.48 °C in assay [4]; 0.47 °C in assay [5]; -0.62 °C in assay [6]. The values for the ΔTm in assay [7] and in assay [8] were -0.82 °C and 0 °C, respectively.
As for `O=C(O)CCNc1cc(N2CCc3ccccc3CC2)nc(-c2ccccn2)n1`, the ΔTm in assay [1] was 0.06 °C; in assay [2], 0.28 °C; in assay [3], -0.09 °C; in assay [4], -0.34 °C; in assay [5] it was 0 °C; in assay [6] it was -0.2 °C. Besides, the ΔTm in assay [7] is -1.3 °C; in assay [8], 0.15 °C.
On to `Cc1ccc2[nH]c(-n3nc(C)c(Cc4ccccc4)c3O)nc2c1`, for which the ΔTm in assay [1] was 0.97 °C; in assay [2] it was -3.32 °C; in assay [3] it was 0.2 °C; in assay [4] it was 0.73 °C; in assay [5], 0.42 °C; in assay [6] it was 0.56 °C. Besides, the ΔTm was -1.88 °C in assay [7] and -0.69 °C in assay [8].
Consider `CCCc1nc(C)c2c(C)nc3ccc(OC)nc3n12`, for which the ΔTm is 1.04 °C in assay [1]; -3.02 °C in assay [2]; -0.07 °C in assay [3]; 2.7 °C in assay [4]; 1.39 °C in assay [5]; 0.58 °C in assay [6]. Also, the ΔTm in assay [7] is -1.87 °C; in assay [8] it was 0.69 °C.
Consider `CNC[C@@H](O)COc1ccc(Cl)c(-c2nc(-c3c(C)noc3C)c(C)c(N3CC4(CCN(C(=O)OC)CC4)C3)n2)c1`, for which the thermal shift (ΔTm) was 0.37 °C in assay [1]; -2.53 °C in assay [2]; 0.32 °C in assay [3]; 0.05 °C in assay [4]; -0.26 °C in assay [5]; -2.08 °C in assay [6]. The values for the ΔTm in assay [7] and in assay [8] were 0.12 °C and 0.65 °C, respectively.
`N=C(N)NC(=O)c1cnn(-c2cccc3ncccc23)c1C1CC1`: the ΔTm in assay [1] was 0.57 °C; in assay [2] it was -3 °C; in assay [3], -0.15 °C; in assay [4], -0.36 °C; in assay [5], -0.31 °C; in assay [6], 0.09 °C. In addition, the ΔTm is -2.42 °C in assay [7] and -0.58 °C in assay [8].
Take `CC(C)(F)C[C@H](N[C@@H](c1ccc(-c2ccc(S(C)(=O)=O)cc2)cc1)C(F)(F)F)C(=O)NC1(C#N)CC1`: the ΔTm in assay [1] is 0.21 °C; in assay [2], -2.13 °C; in assay [3], -0.11 °C; in assay [4], -0.06 °C; in assay [5] it was 0 °C; in assay [6] it was -1.51 °C. Moreover, the ΔTm is -0.27 °C in assay [7] and -1.8 °C in assay [8].
`CCc1ccccc1NC(=O)CSC(=O)NNC(=O)[C@H](Cc1c[nH]c2ccccc12)NC(=O)OC(C)(C)C`: the ΔTm in assay [1] is 1.95 °C; in assay [2], -0.97 °C; in assay [3], -0.07 °C; in assay [4], 0.05 °C; in assay [5] it was 4.75 °C; in assay [6] it was -10.2 °C. The ΔTm in assay [7] was 3.62 °C; in assay [8], 5.76 °C.
`COc1ccc(OC)c(-c2nnc3n2N=C(c2ccc(OC)c(OC)c2)CS3)c1`: the ΔTm is 0.21 °C in assay [1]; 2.23 °C in assay [2]; -0.04 °C in assay [3]; -0.07 °C in assay [4]; -1.12 °C in assay [5]; 0.55 °C in assay [6]. Also, the ΔTm in assay [7] was -1.28 °C; in assay [8], 1.86 °C.
